Screening data (PubChem)
HT1080 IDH1KD tx: qHTS for induction of synthetic lethality in tumor cells producing 2HG: qHTS for the HT-1080-IDH1KD cell line | AID 686971, 2013 | HT-1080 IDH1 knockdown viability, ATP luminescence, 48 h | Potency, µM (highest dose often 46.1 µM), inactives show top-dose activity, negative = toxicity, most hits filed as cytotoxic | hit rate 2% among 360,000;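 also: 0% = DMSO wells and -100% = cell-free medium wells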
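Using the IDH1-knockdown HT-1080 line run in the same batch and compound series as the NT line, viability after 48 h at 37 °C was determined by CellTiter-Glo luminescence and expressed as % activity.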
HT1080-NT tox: qHTS for induction of synthetic lethality in tumor cells producing 2HG: qHTS for the HT-1080-NT fibrosarcoma cell line. HT-1080-NT fibrosarcoma viability, CellTiter-Glo ATP luminescence, 48 h. Potency, µM (titrated, usually from 46.1 µM), for inactives: at the highest dose activity, negative = less viability, most hits filed as cytotoxic. hit rate 1.6% among 360,000;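 also: NT is the 2HG producing partner of a matched IDH1 knockdown line; 0% = DMSO-treated cells and -100% = media-only wells without cells; nearly all actives have a fitted effect of over 55% in size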
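Fibrosarcoma NT cells, 750 per well in 5% FBS RPMI, were exposed to compound for 48 hours. Viability: CellTiter-Glo luminescence.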
KB-3-1 tox: qHTS assay for MDR1-selective chemotherapeutics: Primary screen using the parental adenocarcinoma cell KB-3-1; KB-3-1 viability, CellTiter-Glo ATP luminescence, 72 h; Potency, µM (top dose mostly 46.1 µM), hits mostly cytotoxic; hit rate 1.4% among 400,000; also: % is scaled to controls: 0 for no effect and ±100 for the full control effect; nearly all actives have a fitted effect of over 60% in size
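Cytotoxicity measured as CellTiter-Glo luminescence after 72 h at 37 C. Compound titrations were pinned onto drug-naive KB-3-1 parental adenocarcinoma cells grown in DMEM with 10% FBS, and normalized data fitted to concentration-response curves.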
SW480 rereplic: A quantitative high throughput screen for small molecules that induce DNA re-replication in SW480 colon adenocarcinoma cells; hit rate 1.8% among 340,000; AID 624297, 2012; SW480 DNA re-replication, Hoechst DNA content imaging, 48 h; Potency, µM (doses to about 46.1 µM), inactives show at the top dose re-replication activation, usual class: activators; also: % of control where 0% means no effect; nearly all actives have a fitted effect of over 55% in size
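Cells (250 per well) received 23 nL compound or DMSO by pin tool and were kept 48 hr at 37 C, 5% CO2. Nuclei were then stained with Hoechst for 40 min and scanned for DNA content.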
MCF10A rerep: A quantitative high throughput screen for small molecules that induce DNA re-replication in MCF 10a normal breast cells. MCF 10A DNA re-replication, Hoechst nuclear intensity, 48 h. Potency, µM (series often up to 46.1 µM), without a hit: at the highest dose activity, positive = re-replication, usual class: activators. hit rate 2.9% among 350,000; also: % of control where 0% means no effect; nearly all actives have a fitted effect of over 50% in size
KB-V1 cytotox: qHTS assay for MDR1-selective chemotherapeutics: Primary screen using the drug-selected MDR subline cells KB-V1 | KB-V1 MDR cells viability, CellTiter-Glo, 72 h | Potency, µM (highest dose often 46.1 µM), actives largely listed as cytotoxic | hit rate 3.4% among 400,000; also: % is scaled to controls: 0 for no effect and ±100 for the full control effect; nearly all actives have a fitted effect of over 60% in size
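Drug-selected KB-V1 cells, grown in DMEM lacking phenol red with 10% FBS, receive compound titrations; after three days at 37 degrees C, surviving cell ATP is quantified by CellTiter-Glo luminescence and responses normalized and curve-fitted.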
The depositor's hits bear a star; i = inactive; ? = inconclusive; / = not tested or not shown; ! = not active in a repeat; [ ] = remark or other dose. Compounds with a hit are over-represented: about 7.9% of the library has one in this group of screens. Calls follow the shape of the dose curve; as a rule, active = well fitted curve in the direction sought with a large enough effect; inconclusive = small, poorly fitted or top-dose-only effect, or another doubt; inactive = no such curve, though single readings can be large; an effect the other way counts as inactive or inconclusive. Potency is read from the fitted curve at half-maximal effect.

SMILES	HT1080 IDH1KD tx	HT1080-NT tox	KB-3-1 tox	SW480 rereplic	MCF10A rerep	KB-V1 cytotox
Cc1cccc(NC(=S)NNC(=O)c2cc3c(s2)CCC(C)C3)c1C (stereo not given)	-0.1%	-0.5%	i	-3.7%	16.4µM*	?
CN1CCN(c2ccc([N+](=O)[O-])cc2C(=O)c2ccc(Br)cc2)CC1	14.6µM*	13µM*	2.91µM*	3.66µM*	?	4.11µM*
O=C(Nc1nnc(-c2ccc(Cl)s2)o1)C1CCCCC1	-7.0%	-8.4%	i	-8.0%	1.0%	i
O=C(Cc1c(F)cccc1Cl)Nc1cc(S(=O)(=O)N2CCOCC2)ccc1N1CCCC1	-2.6%	1.6%	?	-5.2%	3.7%	i
Cc1ccccc1CNC(=O)CN1C(=O)c2ccccc2S1(=O)=O	10.4%	6.7%	i	-13.8%	0.7%	i
O=C1N[C@@H](c2ccccc2)COC(=O)[C@@H](Cc2ccc(F)cc2)C/C=C\C[C@H]1CC(=O)N(CCO)Cc1ccccc1	?	?	20.6µM*	?	?	?
CCN(CC)S(=O)(=O)c1ccc(-c2nnc(SCC(=O)c3ccc(OC)cc3)o2)cc1	-0.5%	-1.9%	i	4.7%	-13.6%	i
COc1ccc(F)c(CN2CCC(N3CCC(C(=O)N4CCOCC4)CC3)CC2)c1	-1.9%	0.0%	i	-2.9%	1.4%	i
Cc1ccnc(NC(=O)c2ccc3c(c2)OCO3)c1	?	?	16.4µM*	-19.3%	0.0%	18.4µM*
Cc1c(NC(=O)CSc2nnc3c4ccccc4n(CCc4ccccc4)c3n2)c(=O)n(-c2ccccc2)n1C	?	?	?	?	8.2µM*	?
COc1ccc(CC(=O)N(Cc2ccccc2)c2ccccc2)cc1S(=O)(=O)N1CCOCC1	1.1%	-3.2%	i	?	-5.1%	?
COc1ccc2nc(N=NC3=C(O)CC(C)(C)CC3=O)sc2c1	?	-17.2%	?	2.06µM*	23.8%	i
Cc1nc(C)c(C(=O)NCc2ccccc2Cl)o1	-0.6%	0.2%	?	-3.3%	1.2%	20.6µM*
O=C(NCCN1C(=O)S/C(=C\c2ccc(Cl)cc2)C1=O)C1=COCCO1	0.4%	-11.8%	/	0.4%	1.6%	/
COc1ccccc1Nc1nc2ccc(Cl)cc2nc1-n1nc(C)cc1C	/	/	i	/	/	i
COc1ccc(-c2cc(C(F)(F)F)n3nc(C(=O)NCCN4CCOCC4)cc3n2)cc1	-6.5%	1.4%	i	-4.5%	-7.2%	i
O=C(COc1ccc([N+](=O)[O-])cc1)NCc1ccccc1	2.1%	9.2%	i	-6.1%	1.5%	i
Cc1cc(=O)oc2cc(OCC(=O)OCC(=O)NC3CC3)ccc12	17.0%	12.6%	i	15.1%	-0.2%	?
CCn1c2ccccc2c2cc(/C=N/n3cn[nH]c3=S)ccc21	0.1%	-1.3%	i	3.66µM*	?	?
CCCCn1cnc2c(SCc3ccccc3Cl)nc(N)nc21	-25.8%	-25.3%	i	?	16.4µM*	i
CCCCNC(=O)c1cc(-c2ccc(F)cc2)on1	?	?	18.4µM*	-6.7%	-8.1%	16.4µM*
O=C(Nc1cccnc1)c1cc(-c2ccc(Br)cc2)nc2ccccc12	?	?	i	16.7%	?	i
CCN(CC)c1ccc(NC(=O)c2sc3ccccc3c2Cl)cc1	/	/	i	/	/	i
CCC(CC)NC(=O)Cc1ccc(F)cc1	14.1%	6.4%	i	-6.6%	-0.3%	i
O=C(NC(=S)Nc1ccc(Br)cc1)C1CCCCC1	11.5%	-1.4%	i	17.9%	11.0%	i
SMILES	HT1080 IDH1KD tx	HT1080-NT tox	KB-3-1 tox	SW480 rereplic	MCF10A rerep	KB-V1 cytotox
CCCN(CCC)CC(O)Cn1cc(/C=C/C(=O)c2ccc(OCC)cc2)c2ccccc21 (stereo not given)	/	/	i	/	/	?
COc1cc(C2c3cc4c(cc3OC(NNC(N)=S)C2C)OCO4)cc(OC)c1OC (stereo not given)	?	1.84µM*	1.03µM*	2.59µM*	1.46µM*	?
COc1ccc(-c2nc(=S)c3c(n2CCN2CCOCC2)CC(C)(C)OC3)cc1	7.3%	10.2%	i	3.0%	-8.3%	i
O=C(CCCn1c(=O)[nH]c2cc(Cl)ccc2c1=O)NC1CCCCCC1	1.9%	-3.9%	i	-1.5%	0.2%	20.6µM*
O=[N+]([O-])c1ccc(NN=Cc2cccc(O)c2)nc1	-28.4%	-14.5%	i	?	16.4µM*	i
CCCCn1c(=N)n(CC(O)c2ccccc2)c2ccccc21 (stereo not given)	-11.2%	-18.5%	?	3.0%	10.8%	?
COc1cc2cnc(-c3ccccc3)c(-c3ccc(C#N)cc3)c2cc1OC	9.5%	0.0%	13µM*	-0.1%	-6.4%	i
CN(C)/N=C/c1c(O)ccc2ccccc12	-6.0%	-0.8%	i	-6.5%	-3.7%	i
CN(Cc1ccc(C#CCCO)cc1)CC1CCCN(CCc2ccc(Cl)cc2)C1 (stereo not given)	?	25.9µM*	i	?	25.3%	i
OC[C@H]1OC(O)[C@H](O)[C@@H](O)[C@H]1O (stereo not given in full)	18.6%	?	i	-10.4%	9.0%	i
Nc1c2c(nc3ccc(Br)cc13)N(c1ccccc1)CC2	?	?	i	14.6µM*	14.6µM*	?
CCCCC(CC)Cn1c(N)c(C#N)c2nc3ccccc3nc21 (stereo not given)	?	?	i	9.2µM*	4.1%	i
CSc1ccc(CN(C)C(=O)COc2ccc(C(=O)c3ccccc3)cc2)cc1	11.6µM*	?	20.6µM*	?	13µM*	9.2µM*
Cc1cc(Br)c(NC(=O)COC(=O)c2ccc[n+]([O-])c2)c(Br)c1	-0.5%	6.2%	i	5.1%	-5.9%	i
CC(C)OC(=O)c1ccc(N2CCN(c3ccccc3F)CC2)nc1	-20.2%	-16.9%	?	?	?	?
